Test results published in the supplement of paper PMC8728848.
Many of the other results were omitted from the sample, so the strongest signals are more common in it than they were.

Legend:
Test in all cases: glycan array binding signal (z-score within array); higher = stronger binding
Conditions in all cases: glycan notation: IUPAC condensed, linker removed
[1] = biological target: Gal(b1-4)GlcNAc(b1-3)Gal(b1-4)GlcNAc(b1-6)[Gal(b1-3)]GalNAc
How it was run: (§1)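 The Consortium for Functional Glycomics database supplied 3228 glycan arrays, of which those lacking an available protein sequence were dropped. The binding signal, a within-array Z-score, was averaged across arrays of the same protein sequence and across linkers. Negative scores can be read as non-binding.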

[2] = biological target: Gal3S(b1-4)[Fuc(a1-3)]Glc6S
How it was run: as §1

[3] = biological target: Gal6P(b1-4)GlcNAc
How it was run: as §1

[4] = biological target: GalNAc(a1-3)GalNAc
How it was run: as §1

[5] = biological target: GalNAc(b1-3)GalNAc
How it was run: as §1

[6] = biological target: GalNAc(b1-3)GlcNAc
How it was run: as §1

[7] = biological target: GalNAc(b1-4)GlcNAc(b1-2)Man(a1-3)[GalNAc(b1-4)GlcNAc(b1-2)Man(a1-6)]Man(b1-4)GlcNAc(b1-4)GlcNAc
How it was run: as §1

[8] = biological target: GlcA(b1-3)GlcNAc
How it was run: as §1

[9] = biological target: GlcNAc(b1-2)[GlcNAc(b1-4)]Man(a1-3)[GlcNAc(b1-4)][GlcNAc(b1-2)Man(a1-6)]Man(b1-4)GlcNAc(b1-4)GlcNAc
How it was run: as §1

[10] = biological target: GlcNAc(b1-3)Gal(b1-4)GlcNAc(b1-3)Gal(b1-4)GlcNAc(b1-3)Gal(b1-4)GlcNAc(b1-3)Gal(b1-4)GlcNAc(b1-2)Man(a1-3)[GlcNAc(b1-3)Gal(b1-4)GlcNAc(b1-3)Gal(b1-4)GlcNAc(b1-3)Gal(b1-4)GlcNAc(b1-3)Gal(b1-4)GlcNAc(b1-2)Man(a1-6)]Man(b1-4)GlcNAc(b1-4)[Fuc(a1-6)]GlcNAc
How it was run: as §1

[11] = biological target: Kdn(a2-6)Gal(b1-4)GlcNAc
How it was run: as §1

[12] = biological target: Man(a1-2)Man(a1-3)[Man(a1-2)Man(a1-6)]Man
How it was run: as §1

[13] = biological target: Man(a1-2)Man(a1-6)[Man(a1-3)]Man(a1-6)[Man(a1-2)Man(a1-2)Man(a1-3)]Man(b1-4)GlcNAc(b1-4)GlcNAc
How it was run: as §1

[14] = biological target: Neu5Ac(a2-3)Gal(b1-3)GalNAc(b1-3)Gal(a1-4)Gal(b1-4)Glc
How it was run: as §1

[15] = biological target: Neu5Ac(a2-3)Gal(b1-4)GlcNAc(b1-2)Man
How it was run: as §1

[16] = biological target: Neu5Ac(a2-3)Gal(b1-4)GlcNAc(b1-3)Gal(b1-4)GlcNAc(b1-3)[Neu5Ac(a2-3)Gal(b1-4)GlcNAc(b1-3)Gal(b1-4)GlcNAc(b1-6)]GalNAc
How it was run: as §1

[17] = biological target: Neu5Ac(a2-3)Gal(b1-4)GlcNAc(b1-3)Gal(b1-4)GlcNAc(b1-6)[Gal(b1-3)]GalNAc
How it was run: as §1

[18] = biological target: Neu5Ac(a2-3)Gal(b1-4)GlcNAc6S
How it was run: as §1

[19] = biological target: Neu5Ac(a2-3)Gal6S(b1-4)GlcNAc
How it was run: as §1

[20] = biological target: Neu5Ac(a2-3)GalNAc
How it was run: as §1

[21] = biological target: Neu5Ac(a2-6)Gal(b1-3)GlcNAc(b1-3)[Gal(b1-4)GlcNAc(b1-6)]Gal(b1-4)Glc
How it was run: as §1

[22] = biological target: Neu5Ac(a2-6)Gal(b1-4)GlcNAc(b1-2)[Neu5Ac(a2-6)Gal(b1-4)GlcNAc(b1-4)]Man(a1-3)[GlcNAc(b1-4)][Neu5Ac(a2-6)Gal(b1-4)GlcNAc(b1-4)Man(a1-6)]Man(b1-4)GlcNAc(b1-4)GlcNAc
How it was run: as §1

[23] = biological target: Neu5Ac(a2-6)Gal(b1-4)GlcNAc(b1-2)[Neu5Ac(a2-6)Gal(b1-4)GlcNAc(b1-6)]Man(a1-6)[Neu5Ac(a2-6)Gal(b1-4)GlcNAc(b1-2)Man(a1-3)][GlcNAc(b1-4)]Man(b1-4)GlcNAc(b1-4)GlcNAc
How it was run: as §1

[24] = biological target: Neu5Ac(a2-6)Gal(b1-4)GlcNAc(b1-3)Gal(b1-3)GlcNAc
How it was run: as §1

[25] = biological target: Neu5Ac(a2-8)Neu5Ac(a2-3)Gal(b1-3)GalNAc(b1-4)[Neu5Ac(a2-8)Neu5Ac(a2-3)]Gal(b1-4)Glc
How it was run: as §1

[26] = biological target: Neu5Gc(a2-3)Gal(b1-3)[Fuc(a1-4)]GlcNAc
How it was run: as §1

B1: AntigenI/IIA3VP1 (Streptococcus mutans), C9E3B4 (protein)
chain: AANEADYQAKLTAYQTELARVQKANADAKAAYEAAVAANNAANAALTAENTAIKKRNADAKADYEAKLAKYQADLAKYQKDLADYPVKLKAYEDEQASIKAALAELEKHKNEDGNLTEPSAQNLVYDLEPNANLSLTTDGKFLKASAVDDAFSKSTSKAKYDQKILQLDDLDITNLEQSNDVASSMELYGNFGDKAGWSTTVSNNSQVKWGSVLLERGQSATATYTNLQNSYYNGKKISKIVYKYTVDPKSKFQGQKVWLGIFTDPTLGVFASAYTGQVEKNTSIFIKNEFTFYDEDGKPINFDNALLSVASLNREHNSIEMAKDYSGKFVKISGSSIGEKNGMIYATDTLNFKQGEGGSRWTMYKNSQAGSGWDSSDAPNSWYGAGAIKMSGPNNYVTVGATSATNVMPVSDMPVVPGKDNTDGKKPNIWYSLNGKIRAVNVPKVTKEKPTPPVKPTAPTKPTYETEKPLKPAPVAPNYEKEPTPPTRLEHHHHHH
glycan array binding signal (z-score) [1]: -0.398 | glycan array binding signal (z-score) [2]: 3.68 | glycan array binding signal (z-score) [3]: -1.28 | glycan array binding signal (z-score) [4]: 0.327 | glycan array binding signal (z-score) [5]: 1.37 | glycan array binding signal (z-score) [6]: -0.475 | glycan array binding signal (z-score) [7]: -0.868 | glycan array binding signal (z-score) [8]: -0.575 | glycan array binding signal (z-score) [9]: -1.35 | glycan array binding signal (z-score) [10]: 3.23 | glycan array binding signal (z-score) [11]: -1.05 | glycan array binding signal (z-score) [12]: -0.805 | glycan array binding signal (z-score) [13]: 0.975 | glycan array binding signal (z-score) [14]: 0.492 | glycan array binding signal (z-score) [15]: 0.921 | glycan array binding signal (z-score) [16]: 0.324 | glycan array binding signal (z-score) [17]: -0.29 | glycan array binding signal (z-score) [18]: -0.627 | glycan array binding signal (z-score) [19]: -0.68 | glycan array binding signal (z-score) [20]: -1.05 | glycan array binding signal (z-score) [21]: 0.439 | glycan array binding signal (z-score) [22]: 1.05 | glycan array binding signal (z-score) [23]: 0.993 | glycan array binding signal (z-score) [24]: -1.1 | glycan array binding signal (z-score) [25]: -0.035 | glycan array binding signal (z-score) [26]: -0.885
